Compound activity as filed in PubChem BioAssay.
M18AAP inhibitor = PfM18AAP enzyme inhibition. recombinant PfM18AAP, H-Glu-NHMec fluorogenic cleavage. AID 1822. 1.2% of 290,000 active. inhibition, % at 7.35 µM;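 active means inhibition above the campaign mean inhibition over all tested compounds plus 3 SD, cut at about 28% in these data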
ALR inh = human ALR oxidase inhibition via reduced H2O2; P55789; inhibition, % (concentration not given with the values); 3.8% of 290,000 active; AID 485317; purified ALR, DTT oxidation, H2O2 HRP-luminol luminescence;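 active means mean replicate inhibition above about 79%, with every replicate also reaching it, limit read from the data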
Target sequence (P55789 whole entry, looked up): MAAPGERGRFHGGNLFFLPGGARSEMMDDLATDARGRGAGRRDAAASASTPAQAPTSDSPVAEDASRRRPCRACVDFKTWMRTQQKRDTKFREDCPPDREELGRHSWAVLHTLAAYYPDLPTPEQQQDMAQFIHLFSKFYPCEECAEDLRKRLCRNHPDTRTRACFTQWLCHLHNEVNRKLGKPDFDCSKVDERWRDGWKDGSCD
H9c2 protect = modulators protecting cardiomyocytes from myocardial damage; H9c2 cardiomyocytes, H2O2 injury protection, ATPLite, 2 h; protection from H2O2 cell death, % at 20 µM; 0.63% of 360,000 active; AID 588492;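 active means compounds giving at least 50% protection of heart cells from peroxide-induced death in the single-dose screen, raw or plate-pattern-corrected value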
PHOSPHO1 block = blocks human PHOSPHO1 phosphatase activity. recombinant PHOSPHO1, absorbance phosphatase assay. inhibition, % at 13.3 µM. Q8TCT1. 1.1% of 290,000 active; in the data active means inhibition above about 60%
PfG6PD inh = PfG6PD (Plasmodium falciparum) enzyme inhibition | inhibition, % at 20 µM | PfGluPho enzyme, NADPH resazurin-diaphorase fluorescence | AID 504690 | 0.78% of 350,000 active;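 active means inhibition reaching at least a set limit at 20 µM in the primary screen, cut at about 59% in these data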
PfGluPho conf = confirmation of Plasmodium falciparum G6PD inhibitors; AID 504753; shares compounds with PfG6PD inh; 34% of 2,400 active; inhibition, % at 20 µM; recombinant PfGluPho, NADPH-diaphorase-resazurin fluorescence;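 active means inhibition of at least 50% at 20 µM in any single replicate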
Diaphorase 10uM = counter-screen for P. falciparum G6PD inhibitors: diaphorase inhibitors, oxidizers; shares compounds with PfG6PD inh; diaphorase-coupled resazurin reduction, fluorescence, NADPH 10 uM; inhibition, % at 20 µM; 39% of 820 active; AID 504862;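 active means average inhibition reaching 50% or more with the compound at 20 µM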;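 further: resorufin red fluorescence formed as diaphorase reduces resazurin using NADPH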
Diaphorase 30uM = inhibits diaphorase or oxidizes, flagging false PfG6PD hits. shares compounds with PfG6PD inh. Diaphorase/resazurin coupled assay, resorufin fluorescence, 30 uM NADPH. inhibition, % at 20 µM. 29% of 820 active. AID 504863;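 active means inhibition averaging 50% or more, tested at 20 µM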
Each line names hits and unclear results; the compound was inactive in the other large screens (follow-up assays come after a bar, where shown). Only some compounds are listed: those with a hit (about 5.6% of all), similar ones and a draw of the others.

CCc1c(C)nc2cc(-c3ccc(OC)c(OC)c3)nn2c1NCC1CC1	PfG6PD inh 61.9 (no result: ALR inh) | PfGluPho conf inactive
COc1ccccc1/C=C/C=N/n1c(-c2ccccn2)n[nH]c1=S	none (no result: ALR inh)
CN1CCN(C2CC(=O)N(CCc3ccccc3)C2=O)CC1 (stereo not given)	none
O=C1C(SCCO)=C(SCCO)C(=O)c2ccccc21	PfG6PD inh 118.7 (no result: M18AAP inhibitor, PHOSPHO1 block) | PfGluPho conf 107.0 | Diaphorase 10uM 86.8 | Diaphorase 30uM 84.3
CC(NC1=CC(=O)c2cccnc2C1=O)C(O)c1ccccc1 (stereo not given)	PfG6PD inh 105.2 (no result: M18AAP inhibitor, ALR inh, PHOSPHO1 block) | PfGluPho conf 73.8 | Diaphorase 10uM inactive | Diaphorase 30uM inactive
Cc1cccc(C2(c3cccc(C)c3)CC2C(=O)Nc2ccc([N+](=O)[O-])cc2O)c1 (stereo not given)	PfG6PD inh 113 | PfGluPho conf 60 | Diaphorase 10uM 55 | Diaphorase 30uM inactive
COc1ccc(Cc2nc3ccc(C(=O)N4CCCCC4CO)cc3o2)cc1OC (stereo not given)	none (no result: M18AAP inhibitor, ALR inh, PHOSPHO1 block)
Cc1cc(C)c(OCC(=O)OCC(=O)NCC2CCCCC2)c(C)c1	none (no result: M18AAP inhibitor, PHOSPHO1 block)
COCC(C)n1c(SCC(=O)Nc2cccnc2Cl)nc2ccccc2c1=O (stereo not given)	none (no result: M18AAP inhibitor, ALR inh, PHOSPHO1 block)
N#Cc1ccccc1N1CCN(C(=O)c2ccc(NC(=O)c3ccc(Br)o3)cc2)CC1	none (no result: M18AAP inhibitor, PHOSPHO1 block)
COc1cccc(-c2nc(CN3CCN(C(=O)c4ccco4)CC3)c(C)o2)c1OC	none (no result: M18AAP inhibitor, ALR inh, PHOSPHO1 block)
CN=c1sc2c(n1C)C(=O)c1ccccc1C2=O	PfG6PD inh 72.2 (no result: M18AAP inhibitor, ALR inh, PHOSPHO1 block) | PfGluPho conf inactive
Cc1cc(Cl)ccc1OCC(=O)OCC(=O)NCCNC(=O)COC(=O)COc1ccc(Cl)cc1C	none (no result: M18AAP inhibitor, ALR inh, PHOSPHO1 block)
COc1ccccc1Nc1nnc(SCc2cc(=O)n3ccsc3n2)s1	PfG6PD inh 66.7 | PfGluPho conf inactive
CC1Oc2ccc(C#N)cc2N(Cc2ccc(F)cc2)C1=O (stereo not given)	none (no result: M18AAP inhibitor, ALR inh, PHOSPHO1 block, PfG6PD inh)
COc1ccc2c3c(ccc2c1)C(=O)/C(=C/O)CC3	PfG6PD inh 69.3 (no result: M18AAP inhibitor, ALR inh, PHOSPHO1 block) | PfGluPho conf inactive
CC[n+]1c(/C=C2\C=C(C)CC(C)(C)C2)sc2ccccc21	PHOSPHO1 block 100.0, PfG6PD inh 61.4 (no result: ALR inh) | PfGluPho conf inactive
CCOc1ccccc1-n1c(=S)sc2c(=O)n(-c3ccc(F)cc3)c(SCC(=O)O)nc21	PfG6PD inh 68.8 (no result: ALR inh) | PfGluPho conf inactive
COC(=O)c1ccc(/C=C/C(=O)OCC(=O)c2ccc[nH]2)cc1	none (no result: M18AAP inhibitor, PHOSPHO1 block)
CC(=O)c1ccc(OCCCC(=O)Nc2cccc(S(=O)(=O)N3CCCCC3)c2)cc1	none (no result: M18AAP inhibitor, ALR inh, PHOSPHO1 block)
CNc1cccnc1C=NNC(N)=S	PfG6PD inh 74 (no result: M18AAP inhibitor, ALR inh, PHOSPHO1 block) | PfGluPho conf inactive
